Data taken from PubChem BioAssay (NCI).
About 79,000 compounds went through this panel and 15% of them were active in at least one assay; those are over-represented in the sample as a whole. The source made the active and inactive calls. Rule as the data show it: active = growth inhibition above about 70%; inactive = the rest.

What was measured:
[1] = NCI Yeast Anticancer Drug Screen. Data for the rad52 strain (AID 147);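 also: 0% = growth of vehicle-treated control cultures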; conditions: S. cerevisiae rad52 mutant growth inhibition, active compounds read high
Method in brief: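 Yeast strain carrying a DNA damage repair alteration was exposed to test compounds. Growth inhibition was measured relative to vehicle-treated controls.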

[2] = NCI Yeast Anticancer Drug Screen. Data for the wt1 strain (AID 149);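 also: 0% = growth of vehicle-treated wt1 cultures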; conditions: S. cerevisiae wt1 strain (SPY 50644) growth inhibition, active compounds read high
Method in brief: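 Readout: yeast growth inhibition, normalised to vehicle controls, in the wt1 strain exposed to test compounds.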

[3] = NCI Yeast Anticancer Drug Screen. Data for the mgt1 strain (AID 153); conditions: S. cerevisiae mgt1 mutant growth inhibition, active compounds read high
Method in brief: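 Yeast mgt1 strain (DNA repair/cell-cycle alteration panel) exposed to compounds; growth inhibition measured relative to vehicle-treated controls.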

[4] = NCI Yeast Anticancer Drug Screen. Data for the rad50 strain (AID 155);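 also: 0% = growth of vehicle-only cultures of the same strain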; conditions: S. cerevisiae rad50 strain growth inhibition, active compounds read high
Method in brief: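 Compounds were tested on a yeast strain with an engineered DNA damage repair alteration; the reported value is growth inhibition normalised to vehicle treatment.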

[5] = NCI Yeast Anticancer Drug Screen. Data for the mec2-1 strain (AID 157); conditions: S. cerevisiae mec2-1 strain, active compounds read high
Method in brief: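 mec2-1 yeast strain, carrying an alteration in DNA damage repair or cell cycle control, was exposed to compounds; growth inhibition was measured relative to vehicle-treated controls.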

[6] = NCI Yeast Anticancer Drug Screen. Data for the rad14 strain (AID 159);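 also: 0% = growth of vehicle-treated control cultures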; conditions: S. cerevisiae rad14 strain growth inhibition, active compounds read high
Method in brief: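 Compound-treated yeast with a defined DNA-repair lesion; growth inhibition normalised to vehicle-treated cultures.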

[7] = NCI Yeast Anticancer Drug Screen. Data for the sgs1 mgt1 strain (AID 161);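 also: 0% = growth of cultures given vehicle only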; conditions: S. cerevisiae sgs1 mgt1 strain, active compounds read high
Method in brief: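 Compounds are added to genetically altered yeast, and growth is compared with cultures given vehicle alone to give percent inhibition.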

[8] = NCI Yeast Anticancer Drug Screen. Data for the CLN2oe strain (AID 163);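 also: 0% = growth of vehicle-only control cultures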; conditions: S. cerevisiae CLN2oe strain, active compounds read high
Method in brief: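 Yeast cells carrying a defined cell-cycle control alteration were exposed to test compounds. Growth inhibition was scored against vehicle-treated control cultures.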

[9] = NCI Yeast Anticancer Drug Screen. Data for the cln2 rad14 strain (AID 165);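 also: 0% = growth equal to vehicle treated cultures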; conditions: S. cerevisiae cln2 rad14 strain, active compounds read high
Method in brief: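 Yeast carrying cln2 and rad14 alterations (cell cycle control and DNA damage repair) were exposed to compounds. Growth inhibition was measured against vehicle-treated controls.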

[10] = NCI Yeast Anticancer Drug Screen. Data for the bub3 strain (AID 167); conditions: S. cerevisiae bub3 mutant strain, active compounds read high
Method in brief: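 Growth of a checkpoint-deficient yeast mutant is measured after compound exposure. Values represent inhibition relative to vehicle.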

[11] = NCI Yeast Anticancer Drug Screen. Data for the wt2 strain (AID 169);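 also: 0% = growth of vehicle-treated yeast cultures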; conditions: S. cerevisiae wt2 strain growth inhibition, active compounds read high
Method in brief: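 Yeast cells were exposed to test compounds, and growth inhibition was measured relative to vehicle-treated controls.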

[12] = NCI Yeast Anticancer Drug Screen. Data for the sgs1 strain (AID 173);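 also: 0% = growth of vehicle-only control cultures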; conditions: S. cerevisiae sgs1 mutant, active compounds read high
Method in brief: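 Yeast mutant strains carrying defined defects in DNA damage repair or cell cycle control were exposed to test compounds. Growth inhibition was scored against vehicle-treated controls.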

[13] = NCI Yeast Anticancer Drug Screen. Data for the mlh1 rad18 strain (AID 175); conditions: S. cerevisiae mlh1 rad18 strain growth inhibition, active compounds read high
Method in brief: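 Growth inhibition of the yeast strain was measured after compound exposure and expressed relative to vehicle-treated controls. The strain carries defined defects in DNA damage repair.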

[14] = NCI Yeast Anticancer Drug Screen. Data for the rad18 strain (AID 177); conditions: S. cerevisiae rad18 mutant growth inhibition, active compounds read high
Method in brief: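 Yeast carrying a defined DNA damage repair alteration were exposed to compounds. Growth inhibition was expressed relative to vehicle-treated controls.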

[15] = NCI Yeast Anticancer Drug Screen. Data for the rad50EPP+ strain (AID 151);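 also: 0% = growth of vehicle-treated control cultures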; conditions: S. cerevisiae rad50 mutant strain, active compounds read high
Method in brief: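 Yeast strain carrying rad50 alteration (rad50EPP+) exposed to compounds; growth inhibition measured relative to vehicle-treated controls.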

[16] = NCI Yeast Anticancer Drug Screen. Data for the mlh1 strain (AID 171);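 also: 0% = growth of vehicle-treated control cultures of the same strain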; conditions: S. cerevisiae mlh1 strain growth inhibition, active compounds read high
Method in brief: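 Yeast carrying a defined genetic alteration in DNA damage repair or cell cycle control were exposed to test compounds. Growth inhibition was measured relative to vehicle-treated controls.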

[17] = at 5.0 µM (retest, dose inferred, filed as 0.5)
[18] = at 50.0 µM (retest, dose inferred, filed as 5.0)

Measured: growth inhibition

O=C1c2ccccc2C(=O)N1CCCC(=O)n1cc(F)c(=O)[nH]c1=O
active: [3]; at 33.0 µM 74% | [3]; at 100.0 µM 91% | [4]; at 50.0 µM 71.3% | [4]; at 100.0 µM 79% | [5]; at 33.0 µM 73% | [5]; [18] 88% | [5]; at 50.0 µM 83.2% | [5]; at 100.0 µM 93% | [7]; at 50.0 µM 85.2% | [11]; at 100.0 µM 82% | [12]; at 33.0 µM 72% | [12]; at 100.0 µM 88%
inactive: [1]; at 1.2 µM -31% | [1]; at 3.7 µM -33% | [1]; at 11.0 µM 0% | [1]; at 33.0 µM 29% | [1]; at 100.0 µM 8% | [2]; at 1.2 µM -51% | [2]; at 3.7 µM -43% | [2]; at 11.0 µM -26% | [2]; at 33.0 µM -21% | [2]; at 100.0 µM 34% | [3]; at 1.2 µM 5% | [3]; at 3.7 µM 23% | [3]; at 11.0 µM 47% | [4]; at 1.2 µM -3% | [4]; at 3.7 µM 2% | [4]; [17] 27% | [4]; at 11.0 µM 18% | [4]; at 33.0 µM 51% | [4]; [18] 66% | [5]; at 1.2 µM -24% | [5]; at 3.7 µM -19% | [5]; [17] 20% | [5]; at 11.0 µM 18% | [6]; at 1.2 µM -33% | [6]; at 3.7 µM -40% | [6]; at 11.0 µM -26% | [6]; at 33.0 µM -7% | [6]; at 100.0 µM 40% | [7]; [17] 24% | [7]; [18] 64% | [8]; at 1.2 µM 2% | [8]; at 3.7 µM 19% | [8]; at 11.0 µM -19% | [8]; at 33.0 µM 10% | [8]; at 100.0 µM 38% | [9]; [17] 30% | [9]; [18] 61% | [9]; at 50.0 µM 27.1% | [10]; at 1.2 µM 9% | [10]; at 3.7 µM 17% | [10]; [17] 11% | [10]; at 11.0 µM 10% | [10]; at 33.0 µM 45% | [10]; [18] 19% | [10]; at 50.0 µM 46.5% | [10]; at 100.0 µM 60% | [11]; at 1.2 µM -19% | [11]; at 3.7 µM -12% | [11]; at 11.0 µM 16% | [11]; at 33.0 µM 56% | [12]; at 1.2 µM -14% | [12]; at 3.7 µM 7% | [12]; at 11.0 µM 41% | [13]; [17] 39% | [13]; [18] 68% | [13]; at 50.0 µM 60.2% | [14]; at 1.2 µM 11% | [14]; at 3.7 µM 5% | [14]; at 11.0 µM 14% | [14]; at 33.0 µM 42% | [14]; at 100.0 µM 68%

N=C1N=Nc2nc(C3(c4nc5n(c4O)C(=N)N=N5)Cc4ccccc4C3=O)c(O)n21 (stereo unspecified)
active: [4]; at 50.0 µM 82.2% | [4]; at 100.0 µM 94% | [5]; at 100.0 µM 87% | [6]; at 33.0 µM 94% | [6]; at 100.0 µM 99% | [7]; [18] 70% | [10]; at 50.0 µM 85.5% | [10]; at 100.0 µM 86% | [11]; at 100.0 µM 89% | [16]; at 100.0 µM 95% | [12]; at 33.0 µM 74% | [12]; at 100.0 µM 95% | [13]; at 50.0 µM 92.7% | [14]; at 33.0 µM 75% | [14]; at 100.0 µM 96%
inactive: [1]; at 1.2 µM -1% | [1]; at 3.7 µM 1% | [1]; at 11.0 µM 5% | [1]; at 33.0 µM 18% | [1]; at 100.0 µM 69% | [2]; at 1.2 µM 3% | [2]; at 3.7 µM 7% | [2]; at 11.0 µM 11% | [2]; at 33.0 µM 23% | [2]; at 100.0 µM 67% | [15]; at 1.2 µM -2% | [15]; at 3.7 µM 0% | [15]; at 11.0 µM -1% | [15]; at 33.0 µM -1% | [15]; at 100.0 µM 3% | [4]; at 1.2 µM -9% | [4]; at 3.7 µM 34% | [4]; [17] 4% | [4]; at 11.0 µM -3% | [4]; at 33.0 µM 66% | [4]; [18] 38% | [5]; at 1.2 µM 2% | [5]; at 3.7 µM 4% | [5]; [17] 4% | [5]; at 11.0 µM 12% | [5]; at 33.0 µM 30% | [5]; [18] 28% | [5]; at 50.0 µM 59.1% | [6]; at 1.2 µM 7% | [6]; at 3.7 µM 21% | [6]; at 11.0 µM 48% | [7]; [17] 7% | [7]; at 50.0 µM 67% | [8]; at 1.2 µM 1% | [8]; at 3.7 µM 8% | [8]; at 11.0 µM 15% | [8]; at 33.0 µM 9% | [8]; at 100.0 µM 8% | [9]; [17] 13% | [9]; [18] 10% | [9]; at 50.0 µM 23.2% | [10]; at 1.2 µM 4% | [10]; at 3.7 µM 6% | [10]; [17] 0% | [10]; at 11.0 µM 9% | [10]; at 33.0 µM 45% | [10]; [18] 42% | [11]; at 1.2 µM 4% | [11]; at 3.7 µM 16% | [11]; at 11.0 µM 11% | [11]; at 33.0 µM 32% | [16]; at 1.2 µM 1% | [16]; at 3.7 µM 5% | [16]; at 11.0 µM 14% | [16]; at 33.0 µM 68% | [12]; at 1.2 µM 4% | [12]; at 3.7 µM 10% | [12]; at 11.0 µM 21% | [13]; [17] -63% | [13]; [18] 57% | [14]; at 1.2 µM 3% | [14]; at 3.7 µM 11% | [14]; at 11.0 µM 23%
